# IL-1B inflam inh – qHTS for Inhibitors of Inflammasome Signaling: IL-1-beta AlphaLISA Primary Screen; 4.7% of 360,000 active; THP-1 LPS/ATP IL-1B secretion, AlphaLISA, 16 h; stronger effect = lower value; activity change, % at 57.5 µM; in the data active means activity change below about -50%; inconclusive means mostly about -30% to -49%
#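 Secreted IL-1B measured by AlphaLISA bead assay after 16 h compound exposure of THP-1 cells; compounds (final up to 57.5 uM) added 1 h before LPS (250 ng/mL) and ATP (1.25 mM) stimulation; lower signal means less secretion.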
# HT1080NT lethal – qHTS for induction of synthetic lethality in tumor cells producing 2HG: qHTS for the HT-1080-NT fibrosarcoma cell line. HT-1080-NT fibrosarcoma viability, CellTiter-Glo ATP luminescence, 48 h. Potency, µM (doses to about 46.1 µM), for the others: at the top dose activity, negative = less viability, most hits filed as cytotoxic. 1.6% of 360,000 active. AID 686970, 2013;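 further: NT is the 2HG producing partner of a matched IDH1 knockdown line; potency means the concentration at half of the fitted maximal effect; 0% = DMSO-treated cells and -100% = media-only wells without cells; nearly all actives have a fitted effect of over 55% in size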
#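 750 cells/well, RPMI + 5% FBS; 2 h settle, compound pin-transfer, 48 h at 37 degrees C. CellTiter-Glo 10 min RT, luminescence. Normalized to DMSO and media-only wells.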
# TDP1 cell CPT – qHTS for Inhibitors of human tyrosyl-DNA phosphodiesterase 1 (TDP1): qHTS in cells in presence of CPT; chicken DT40 Tdp1-/-;hTDP1 cells + 20 nM CPT, ATP luminescence, 48 h; Potency, µM (top dose mostly 46.2 µM), for inactives: at the highest dose activity change, negative = growth inhibition, actives largely listed as inhibitors; 12% of 420,000 active; further: potency means the concentration at half of the fitted maximal effect; nearly all actives have a fitted effect of over 55% in size
#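 Cell growth measured by CellTiter-Glo luminescence after a minimum 48 h, 37 C compound exposure with 20 nM CPT in Tdp1-knockout DT40 cells stably expressing hTDP1, seeded 400/well; qHTS titration format.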
# DT40 TDP1 no CPT – qHTS for Inhibitors of human tyrosyl-DNA phosphodiesterase 1 (TDP1): qHTS in cells in absence of CPT; DT40 Tdp1-/- hTDP1 cells, no CPT, ATP luminescence, 48 h; Potency, µM (top dose mostly 46.2 µM), inactives show at the highest dose activity change, negative = growth inhibition, most hits filed as inhibitors; 15% of 420,000 active; further: potency means the concentration at half of the fitted maximal effect; nearly all actives have a fitted effect of over 55% in size
#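 Growth kinetics read by CellTiter-Glo luminescence after ≥48 hr at 37 °C. Cells: DT40 Tdp1-/- stably carrying human TDP1, 400 per well, compound exposure in the absence of CPT (DMSO vehicle).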
# HT1080 IDH1KD tx – qHTS for induction of synthetic lethality in tumor cells producing 2HG: qHTS for the HT-1080-IDH1KD cell line; HT-1080 IDH1 knockdown viability, ATP luminescence, 48 h; AID 686971, 2013; Potency, µM (doses to about 46.1 µM), for the others: at the highest dose activity, negative = toxicity, actives largely listed as cytotoxic; 2% of 360,000 active;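 further: potency means the concentration at half of the fitted maximal effect; 0% = DMSO wells and -100% = cell-free medium wells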
#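 Luminescent ATP read-out (CellTiter-Glo, 10 min at room temperature) after 48 h compound exposure at 37 °C gave viability of IDH1-knockdown HT-1080 cells. Activity was normalised to DMSO and cell-free wells, then fitted as concentration-response curves.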
# ELG1 repair inh – qHTS screen for small molecules that inhibit ELG1-dependent DNA repair in human embryonic kidney (HEK293T) cells expressing luciferase-tagged ELG1. HEK293T ELG1-luciferase reporter, luminescence, 16 h; DNA damage induced by 5-fluorouridine. 2.3% of 330,000 active. Potency, µM (titrated, usually from 46.1 µM), for the others: top-dose activity change, negative = inhibition, actives largely listed as inhibitors; further: potency means the concentration at half of the fitted maximal effect; nearly all actives have a fitted effect of over 55% in size
#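 Overnight (16 hr) co-exposure of 2,000 cells/well to 5-fluorouridine and compound at 37 °C preceded detection. Luciferase was quantified via ONE-Glo luminescence; loss of signal denotes inhibition.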
# Starred values were filed as active, the others as inactive; ? = inconclusive; . = no result given. In the library only some 19% were active in any assay of this set; here they are far more common. Unless noted, the call rests on the fitted dose curve; in most records, active means well fitted curve in the direction sought with a large enough effect; inconclusive means small, poorly fitted or top-dose-only effect, or another doubt; inactive means no such curve, though single readings can be large; an effect the other way counts as inactive or inconclusive. Unless noted, on the % scale 0 is the no-effect control and ±100 the full control effect.
SMILES,IL-1B inflam inh,HT1080NT lethal,TDP1 cell CPT,DT40 TDP1 no CPT,HT1080 IDH1KD tx,ELG1 repair inh
Cc1noc2ncnc(Sc3ccc(Br)cc3)c12,-101*,-7%,2.6µM*,9.2µM*,?,?
CC1(C)CC(=O)C(C(c2ccccc2F)C2C(=O)CC(C)(C)CC2=O)C(=O)C1,-2,12%,3%,9%,11%,22%
Cc1ccc(C)c(CN2C(=O)c3ccccc3Sc3ccc(C(=O)NC4CCCC4)cc32)c1,.,.,4%,?,.,.
CN1CCC(Oc2ccccc2Sc2ccccc2)CC1,.,?,?,16µM*,-5%,-18%
Cc1ccc(CNC(=O)CCCCCNC(=O)N2CCn3c2nc2ccccc23)cc1,0,7%,18µM*,?,2%,6%
Cc1cc(F)ccc1C(O)c1ncc(-c2cccc3ccccc23)[nH]1 (stereo unspecified),15,?,?,?,?,.
CCOc1ccc(CCNC(=O)COC(=O)c2c(C)nn(-c3ccccc3)c2C)cc1OCC,-18,-17%,?,-15%,-8%,-18%
CC(=O)N1CCN(C(=S)c2ccc(-c3ccc(Cl)cc3)o2)CC1,-12,-12%,?,26µM*,-10%,11%
Cn1cc(SCC(=O)Nc2ccc3c(c2)OCCO3)c2ccccc21,10,-2%,-30%,-23%,-1%,?
CCOC(=O)c1cc2sccc2n1CC(=O)O,25,2%,-2%,1%,?,3%
CCCCCC(=O)N1C[C@H](n2cc(COC(=O)c3ccccc3)nn2)[C@@H](O)C[C@@H]1c1ccccc1,-3,12%,4%,4%,18%,.
CC1Cc2cc(/C=C3/SC(N4CCC(C(N)=O)CC4)=NC3=O)ccc2O1 (stereo unspecified),.,?,15µM*,18µM*,?,26µM*
Cc1ccc(CNC(=O)C2CCCN(S(=O)(=O)c3cn(C)cn3)C2)cc1 (stereo unspecified),.,.,17%,-6%,.,.
Cc1ccc(S(=O)(=O)NC(C)CCc2ccccc2)cc1C(N)=O (stereo unspecified),38,-1%,?,18µM*,-3%,?
CC1CCN(S(=O)(=O)c2ccc3nc(N4CCN(c5ccccc5F)CC4)ccc3c2)CC1,.,.,-14%,?,.,.
N#Cc1c(N2CCN(C(=O)c3ccco3)CC2)nc(-c2ccccc2)c2c1CCCC2,-52*,?,26µM*,?,?,26µM*
CC(C)Cc1nc(N2CCN(C(=O)c3ccco3)CC2)c(C#N)c2c1CCC2,-8,-17%,?,-29%,?,?
CCCN1C(=O)C(Cc2nc3ccccc3c(=O)n2CC)c2ccccc21 (stereo unspecified),.,.,?,5.2µM*,.,.
CCOc1ccccc1NS(=O)(=O)c1ccc2c(c1)CC(C)N2C(=O)C1CC1 (stereo unspecified),.,.,?,15µM*,.,.
COc1cccc(NC(=O)c2ccccc2NS(C)(=O)=O)c1,15,-6%,?,21µM*,-2%,3%

# Source: PubChem
